# Results reported in the supplement of paper PMC13380429.
# System: Vero E6 infected with SARS-CoV-2
# Assay: morphology score (similarity to uninfected cells); higher = more like uninfected cells
# Settings: 24 h
row,SMILES,morphology score
1,CNC(=O)c1cc(COc2nnc(Nc3ccc(Cl)cc3)c3ccoc23)ccn1 [telatinib] (10 µM),0.0611
2,CCC(=O)c1ccc(OCC(O)CN2CCN(c3ccccc3)CC2)cc1 (centres undefined) [centpropazine] (10 µM),0.0954
3,CCCN(CCC)C(=O)Cc1c(-c2ccc(Cl)cc2)nc2ccc(Cl)cn12 [alpidem] (10 µM),0.0705
4,CCCc1c(OCC(O)COc2ccc3c(=O)cc(C(=O)O)oc3c2CCC)ccc(C(C)=O)c1O (centres undefined) (10 µM),0.197
5,OC[C@H]1O[C@@H](Oc2ccc(O)cc2)[C@H](O)[C@@H](O)[C@@H]1O [arbutin] (10 µM),0.104
6,N[C@@H](C(=O)N[C@@H]1C(=O)N2C(C(=O)O)=C(Cl)CS[C@H]12)c1ccccc1 [cefaclor] (10 µM),0.0453
7,COc1ccc2nc3[nH]nc(C)c3c(NCCOCCO)c2c1 (10 µM),-0.00598
8,Nc1nc(Cl)nc2c1ncn2[C@@H]1O[C@H](CO)[C@@H](O)[C@H]1O [2-chloroadenosine] (10 µM),-0.0246
9,CO[C@H]1C[C@H](O[C@@H]2/C(C)=C/C[C@@H]3C[C@@H](C[C@]4(CC[C@H](C)[C@@H](C5CCCCC5)O4)O3)OC(=O)[C@@H]3C=C(C)/C(=N/O)[C@H]4OC/C(=C\C=C\[C@@H]2C)[C@]43O)O[C@@H](C)[C@@H]1O [selamectin] (10 µM),0.602

# System: Vero E6 infected with SARS-CoV-2
# Assay: SARS-CoV-2 infection rate relative to infected DMSO; higher = more infection, active = 60 or less
# Settings: 24 h
row,SMILES,SARS-CoV-2 infection rate
1,CC(C)c1cc(-c2n[nH]c(=O)n2-c2ccc3c(ccn3C)c2)c(O)cc1O [ganetespib] (0.833333 µM),111% (inactive)
2,COc1ccc(Cc2nccc3cc(OC)c(OC)cc23)cc1OC [papaverine] (10 µM),105% (inactive)
3,NCCc1c[nH]c2ccc(C(N)=O)cc12 [5-carboxamidotryptamine] (10 µM),103% (inactive)
4,CC(C)N(CCNC(=O)CN1CCCC1=O)C(C)C [pramiracetam] (10 µM),115% (inactive)
5,CNC(=O)c1cc2c(cn1)[nH]c1ccccc12 (10 µM),85.5% (inactive)
6,CC(C)[C@H](N)C(=O)OCC(CO)OCn1cnc2c(=O)nc(N)[nH]c21 (mixture of isomers) [valganciclovir] (10 µM),102% (inactive)
7,c1ccc2c(c1)CCC[C@H]2Nc1nc2ccccc2[nH]1 (10 µM),89% (inactive)
8,C/C(=C\c1csc(C)n1)[C@@H]1C[C@@H]2O[C@]2(C)CCC[C@H](C)[C@H](O)[C@@H](C)C(=O)C(C)(C)[C@@H](O)CC(=O)O1 [epothilone-B] (0.833333 µM),115% (inactive)
9,Cn1c(COP(=O)(NCCBr)NCCBr)cnc1[N+](=O)[O-] (10 µM),106% (inactive)
10,CCCC(=O)C1CCN(c2ncnc3c2CN(C(=O)c2ccc(-c4ccccc4)cc2)CC3)CC1 (10 µM),104% (inactive)
11,Cc1ccc(S(=O)(=O)c2ccc([N+](=O)[O-])o2)cc1 (0.833333 µM),68% (inactive)
12,Cc1onc(-c2ccccc2Cl)c1C(=O)N[C@@H]1C(=O)N2[C@@H]1SC(C)(C)[C@@H]2C(=O)O [cloxacillin] (10 µM),99.5% (inactive)
13,CC(=O)c1c(C)c2cnc(Nc3ccc(N4CCNCC4)cn3)nc2n(C2CCCC2)c1=O [palbociclib] (10 µM),108% (inactive)
14,CCC1(C2=NCCN2)Cc2ccccc2O1 (centres undefined) [efaroxan] (10 µM),95% (inactive)
15,Cc1nnc(C(C)C)n1C1C[C@H]2CC[C@@H](C1)N2CC[C@H](NC(=O)C1CCC(F)(F)CC1)c1ccccc1 (stereo in doubt) [maraviroc] (10 µM),112% (inactive)
16,Cc1cnc(Nc2ccc(OCCN3CCCC3)cc2)nc1Nc1cccc(S(=O)(=O)NC(C)(C)C)c1 [fedratinib] (0.833333 µM),99.5% (inactive)
17,CC[C@@H]1/C=C(\C)C[C@H](C)C[C@H](OC)[C@H]2O[C@@](O)(C(=O)C(=O)N3CCCC[C@H]3C(=O)O[C@H](/C(C)=C/[C@@H]3CC[C@@H](O)[C@H](OC)C3)[C@H](C)[C@@H](O)CC1=O)[C@H](C)C[C@@H]2OC [ascomycin] (10 µM),100% (inactive)
18,O=C(Nc1cccnc1)N1CCC(Cc2cccc(Oc3ccc(C(F)(F)F)cn3)c2)CC1 (0.833333 µM),95.5% (inactive)
19,CN1Cc2c(N)cccc2C(c2ccccc2)C1 (centres undefined) [nomifensine] (10 µM),109% (inactive)
20,c1cc2c(cc1C1CCCCC1)c1c3n2CCNC3CCC1 (centres undefined) [tetrindole] (0.833333 µM),108% (inactive)

row,SMILES,SARS-CoV-2 infection rate
1,Clc1ccc(-c2nc3sccn3c2/C=N/OCc2ccc(Cl)c(Cl)c2)cc1 (10 µM),107% (inactive)
2,COc1ccc([C@]2(C#N)CC[C@@H](C(=O)O)CC2)cc1OC1CCCC1 [cilomilast] (10 µM),104% (inactive)
3,Nc1ncnc2c1ncn2[C@H]1CC[C@@H](CO)O1 [dideoxyadenosine] (10 µM),99% (inactive)
4,CC(=O)CC(=O)O [lithium-acetoacetate] (10 µM),102% (inactive)
5,CCOc1nc2cccc(C(=O)OCc3oc(=O)oc3C)c2n1Cc1ccc(-c2ccccc2-c2noc(=O)[nH]2)cc1 [azilsartan-medoxomil] (10 µM),116% (inactive)
6,C/C(=N\Nc1nnc2c(n1)[nH]c1c(C)cccc12)c1ccccn1 (10 µM),107% (inactive)
7,NC(=O)CC[C@H](N)C(=O)O [L-glutamine] (10 µM),94% (inactive)
8,Cc1ccc(C(=O)Nc2ccc(S(=O)(=O)O)c3cc(S(=O)(=O)O)cc(S(=O)(=O)O)c23)cc1NC(=O)c1cccc(NC(=O)Nc2cccc(C(=O)Nc3cc(C(=O)Nc4ccc(S(=O)(=O)O)c5cc(S(=O)(=O)O)cc(S(=O)(=O)O)c45)ccc3C)c2)c1 [suramin] (10 µM),101% (inactive)
9,NCCCCN [putrescine] (10 µM),94% (inactive)
10,N[C@@H](CSCCCO)C(=O)O [fudosteine] (10 µM),104% (inactive)
11,COc1ccc(CCN(C)CCCC(C#N)(c2cc(OC)c(OC)c(OC)c2)C(C)C)cc1OC (centres undefined) [gallopamil] (10 µM),98% (inactive)
12,CNC(=O)c1cc(COc2nnc(Nc3ccc(Cl)cc3)c3ccoc23)ccn1 [telatinib] (10 µM),107% (inactive)
13,CCC(=O)c1ccc(OCC(O)CN2CCN(c3ccccc3)CC2)cc1 (centres undefined) [centpropazine] (10 µM),93.5% (inactive)
14,CCCN(CCC)C(=O)Cc1c(-c2ccc(Cl)cc2)nc2ccc(Cl)cn12 [alpidem] (10 µM),99.5% (inactive)
15,CCCc1c(OCC(O)COc2ccc3c(=O)cc(C(=O)O)oc3c2CCC)ccc(C(C)=O)c1O (centres undefined) (10 µM),99.5% (inactive)
16,OC[C@H]1O[C@@H](Oc2ccc(O)cc2)[C@H](O)[C@@H](O)[C@@H]1O [arbutin] (10 µM),104% (inactive)
17,N[C@@H](C(=O)N[C@@H]1C(=O)N2C(C(=O)O)=C(Cl)CS[C@H]12)c1ccccc1 [cefaclor] (10 µM),104% (inactive)
18,COc1ccc2nc3[nH]nc(C)c3c(NCCOCCO)c2c1 (10 µM),111% (inactive)
19,Nc1nc(Cl)nc2c1ncn2[C@@H]1O[C@H](CO)[C@@H](O)[C@H]1O [2-chloroadenosine] (10 µM),105% (inactive)
20,CO[C@H]1C[C@H](O[C@@H]2/C(C)=C/C[C@@H]3C[C@@H](C[C@]4(CC[C@H](C)[C@@H](C5CCCCC5)O4)O3)OC(=O)[C@@H]3C=C(C)/C(=N/O)[C@H]4OC/C(=C\C=C\[C@@H]2C)[C@]43O)O[C@@H](C)[C@@H]1O [selamectin] (10 µM),71% (inactive)
